# Results: PubChem BioAssay
# Values joined by “and” are separate entries in the source; they are usually repeats but may differ in a detail not shown here. Equal values may be shown once. For some of these results: Measured potencies and affinities stand elsewhere. Active and inactive are the calls of the source.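 How the source made its calls: active means z-score of at least 1.8 in each of two replicates, scored against plate mean and spread of sample wells; inactive means the rest.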
# Assays:
# [1] = viability rescue of complex I mutant cybrids, primary screen, cell-based, galactose medium, ATP luminescence (AID 1645843); conditions: complex I mutant cybrid cells, 72 h, stronger effect = higher value;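 further: positive z means more ATP and so rescue of galactose-driven cybrid death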
# [2] = polyglutamine-triggered caspase-3 activation inhibitors, cell-based (AID 1583); conditions: polyglutamine-induced caspase-3 activation, cell assay; stronger effect = higher value;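 tested at 10 µM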
# [3] = suppressors of polyQ aggregation in yeast, 75Q-TubU reporter (AID 1593); conditions: Yeast 75Q polyglutamine aggregation reporter
# [4] = rescue of polyQ-huntingtin neuronal dysfunction in worms, whole organism, C. elegans mechanosensory neurons, N-terminal huntingtin (AID 1599); conditions: touch response, stronger effect = higher value
# [5] = inhibitors of mitochondrial cytochrome c release, biochemical, purified mitochondria (AID 1603); conditions: stronger effect = lower value;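 further: mouse liver mitochondria challenged with calcium chloride; signal normalized to the plate average as 100%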
# [6] = inhibitors of polyQ protein aggregation (AID 1604); conditions: polyglutamine-induced protein aggregation inhibition assay; stronger effect = higher value; tested at 2.5 µM
# [7] = enhancers of glutamate uptake in motor neurons, MN-1 cell line (AID 1612); conditions: MN-1 motor neuron cells, stronger effect = higher value;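 further: tested at 1 µM final; 0% = mean of DMSO vehicle wells on each plate; positive means more glutamate uptake than control and negative means less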
# [8] = suppressors of polyglutamine aggregation in yeast, 75Q-TubH (AID 1616); conditions: S. cerevisiae 75Q-TubH polyglutamine aggregation suppression; stronger effect = higher value
# [9] = reducers of polyQ inclusions in PC12 cells, cell-based, NGF-treated PC12, GFPQ80 (AID 1614); conditions: PC12 NGF-treated GFP-polyQ80 inclusion reduction;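 further: lower means fewer inclusions and 0 means no inclusions at all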
structure (smiles),measurement,setting,value
Cc1nsc(NC(=O)N2CCCC2C)n1 (centres undefined),z-score,[1],-0.04 (inactive)
Cc1cc2c(=O)n(Cc3nc4ccccc4[nH]3)cnc2s1,z-score,[1],-0.615 (inactive)
CC(C)N(C)C(=O)c1cc(-c2cnc(C(C)(C)C)nc2)nc2cc(F)ccc12,z-score,[1],-0.525 (inactive)
CSCc1ccc(C(=O)Nc2cccc3cccnc23)o1,z-score,[1],1.12 (inactive)
CC(Oc1ccc2c(c1)OCO2)C(=O)N(Cc1nccn1C)C(C)C (centres undefined),z-score,[1],-0.22 (inactive)
CC(CCCC(C)(C)O)CCNCC1(CO)CCC1 (centres undefined),z-score,[1],-0.48 (inactive)
Cc1cnc(CN(C)Cc2ccc(-c3nc(C(F)(F)F)c(C)c(=O)[nH]3)cc2)[nH]1,z-score,[1],-0.58 (inactive)
CCCC(C)c1nc2c(cnn2CC(C)C)[nH]1 (centres undefined),z-score,[1],1.06 (inactive)
Cc1cc(CN(C)Cc2ccc(-c3nc(C)c(C)c(=O)[nH]3)cc2)ccn1,z-score,[1],-0.52 (inactive)
CCC(=O)c1ccc2c(c1)N(CC(C)N(C)C)c1ccccc1S2 (centres undefined),inhibition,[2],-29.2%
same,score,[3],1.17
same,rescue above control,[4],1.64
same,cytochrome c release ratio,[5],1.13
same,inhibition of aggregation,[6],69.7%
same,glutamate uptake change,[7],-2.12%
same,aggregation suppression score,[8],1.33
O=c1c2sc(-c3ccc(F)cc3)cc2ncn1Cc1nc2ccccc2[nH]1,z-score,[1],0.44 (inactive)
COc1nccnc1-c1cccc(-n2cccn2)c1,z-score,[1],-0.545 (inactive)
COc1cccc(C(=O)c2ccccc2O)c1O,inhibition,[2],-4.26%
same,score,[3],0.2
same,rescue above control,[4],0
same,cytochrome c release ratio,[5],1.59
same,inhibition of aggregation,[6],85.8%
same,glutamate uptake change,[7],-9.84%
same,aggregation suppression score,[8],0.104
O=C(NC(Cn1cccn1)c1ccccc1)c1ccc2nccnc2c1 (centres undefined),z-score,[1],1.25 (inactive)
COc1cc(Cl)ccc1C(=O)N1CCC(Cn2cc(C3CC3)nn2)CC1,z-score,[1],-0.63 (inactive)
CCC1(CC)CC1C(=O)N1CCC(n2cc(C3(O)CCCC3)nn2)CC1 (centres undefined),z-score,[1],-0.565 (inactive)
Fc1ccc(C(c2ccccc2)(c2ccccc2F)n2ccnc2)cc1 (centres undefined),inhibition,[2],-9.56% and 14%
same,score,[3],1.45 and 0.36
same,rescue above control,[4],12 and 6.65
same,cytochrome c release ratio,[5],3.37 and 1.21
same,glutamate uptake change,[7],5.37% and 7.94%
same,inclusion score,[9],2
same,aggregation suppression score,[8],1.35 and 0.117
Cc1cc(CC(=O)Nc2cc(C)nn2C2CCCCC2)on1,z-score,[1],0.225 (inactive)
c1ccc(C(CCn2ccnc2)NC2CCCCCC2)cc1 (centres undefined),z-score,[1],-0.47 (inactive)
CC(O)Cc1cn(CC2CCN(C(=O)C3CCCCCC3)CC2)nn1 (centres undefined),z-score,[1],-0.51 (inactive)
CCN(CC)C(=O)c1cc(-c2cnc(C(C)C)nc2)nc2c(C)cccc12,z-score,[1],-1.09 (inactive)
COC1=C2C[C@@H](C)C[C@H](OC)[C@H](O)[C@@H](C)/C=C(\C)[C@@H](OC(N)=O)[C@H](OC)/C=C\C=C(/C)C(=O)NC(=CC1=O)C2=O,inhibition,[2],-5.02%
same,score,[3],2.11
same,rescue above control,[4],0
same,cytochrome c release ratio,[5],1.13
same,inhibition of aggregation,[6],-23.4%
same,glutamate uptake change,[7],10.3%
same,aggregation suppression score,[8],1.43
Cc1ccccc1-n1cc(-c2ccnc(NCc3nnc4n3CCCC4)n2)cn1,z-score,[1],-0.305 (inactive)
Cc1ccccc1C1CCCN(C(=O)CCC(C)C)C1 (centres undefined),z-score,[1],-0.255 (inactive)
COc1ccc(-c2ccc3cc(Cl)ccc3n2)c(OC)c1,z-score,[1],1.15 (inactive)
COc1ccc(OC)c(-c2ncnc3sc(C)c(C)c23)c1,z-score,[1],0.645 (inactive)
Cc1nnc(NC(=O)N(C)CC2COc3ccccc3O2)s1 (centres undefined),z-score,[1],0.025 (inactive)
Cc1ccn2cc(C(=O)N(CC(C)C)CC(C)C)nc2c1,z-score,[1],-0.515 (inactive)
Cc1ccc(C(=O)N2CCNC(=O)C2Cc2ccccc2)cc1F (centres undefined),z-score,[1],-0.505 (inactive)
CN(CC1Cc2ccccc2O1)C(=O)Nc1nc(-c2ccccc2)ns1 (centres undefined),z-score,[1],1.98 (inactive)
O=C(CC1CCCCCC1)N1CCC(Cn2cc(CO)nn2)CC1,z-score,[1],-0.5 (inactive)
COc1ccccc1N1CCN(C(=O)CCC(C)C)CC1(C)C,z-score,[1],2.31 (active)
Cc1cc(CN2CCN(C)C(CCO)C2)c2cccc(C)c2n1 (centres undefined),z-score,[1],-0.035 (inactive)
Cc1ccsc1-c1cccc(C(=O)c2nccn2C)c1,z-score,[1],0.225 (inactive)
CC(C)c1cc(C(=O)N2CCCC(c3ccc(Cl)cc3)C2)on1 (centres undefined),z-score,[1],0.165 (inactive)
O=C(Nc1n[nH]c(Cc2ccccc2)n1)N1CCN(C(=O)c2ccco2)CC1,z-score,[1],2.72 (active)
Cc1ccc(-c2nn(CC(=O)Nc3cnn(C)n3)c3ccccc23)c(F)c1,z-score,[1],-0.4 (inactive)
COc1ccc(-c2cccc(C(=O)c3nccn3C)c2)c(C)c1,z-score,[1],-0.555 (inactive)
O=c1cc(CCn2cccn2)nc(-c2ccc(CN3CCC[C@@H](O)C3)cc2)[nH]1,z-score,[1],-0.025 (inactive)
CC(C)Cc1cn(C2CCN(C3Cc4ccccc4C3)CC2)nn1,z-score,[1],-0.99 (inactive)
CCc1ncc(C(=O)N2CCCC(Cn3cc(-c4ccccc4)nn3)C2)cn1 (centres undefined),z-score,[1],0.19 (inactive)
Cn1ccnc1C(=O)c1cccc(-c2ccccc2Cl)c1,z-score,[1],-0.515 (inactive)
CC(C)Cc1noc(C2C3CCC4C(CCC32)C4(Cl)Cl)n1 (centres undefined),z-score,[1],-0.52 (inactive)
OCC1CCCN(C2CCN(c3ncnc4sccc34)CC2)C1 (centres undefined),z-score,[1],1 (inactive)
Cc1cc(NC(=O)Cn2ccc(-c3ccsc3)n2)n(-c2ccccn2)n1,z-score,[1],1.83 (inactive)
CCN(Cc1ccncc1)C(=O)c1cc(-c2cnc(C)nc2)nc2c(C)cccc12,z-score,[1],-0.835 (inactive)
CC(C)CCC(=O)N1CCCCC1CCc1ccc(O)cc1 (centres undefined),z-score,[1],-0.375 (inactive)
COc1ccc(C(=O)N2CCN(C(=O)c3cc(C)c(C)cc3C)CC2)cc1,z-score,[1],0.125 (inactive)
CC(CCN1CCC(n2cc(CO)nn2)CC1)CC(C)(C)C (centres undefined),z-score,[1],-0.48 (inactive)
CCCCc1ncc(-c2nc3ccc(C)cc3c(C(=O)N(C)CC)c2C)cn1,z-score,[1],-0.54 (inactive)
Cc1ccn(CCN2CCC(Oc3cccc(Cl)c3)CC2)n1,z-score,[1],0.135 (inactive)
CCCC1CCCN1Cc1ccccc1OC1(C(=O)O)CCCC1 (centres undefined),z-score,[1],-0.265 (inactive)
Cc1cnc(NCCCn2ncc3ccccc32)nc1-c1cnn(C)c1,z-score,[1],0.065 (inactive)
c1ccc(Cc2noc(-c3cccc4nccnc34)n2)cc1,z-score,[1],2.6 (active)
NC(=O)NCc1cn(CC2CCN(C(=O)C3CCCCCC3)CC2)nn1,z-score,[1],-0.565 (inactive)
